Each structure is given as a SMILES string. In all, about 310,000 compounds went through this assay and about 18,000 (5.8%) were called active. Entries that show only a call come without a potency. Another 22% or so got no clear call; they are omitted. This excerpt belongs to a sample that is enriched for actives. Values without a mark were called inactive. Calls come from the whole dose curve; as a rule, active = well fitted inhibition curve with a large enough effect; inconclusive = small, poorly fitted or top-dose-only effect, or another doubt; inactive = no such curve, though single readings can be large or run the other way.
Potency is the fitted concentration of half-maximal effect.

This assay is described as follows: Primary qHTS for delayed death inhibitors of the malarial parasite plastid, 48 hour incubation. As to conditions: P. falciparum luciferase growth in erythrocytes; series mostly up to 28.7 µM. The essentials: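 Compounds are pin-transferred into medium, infected erythrocytes (2% hematocrit, 0.1% parasitemia final) are added, and plates sit one parasite generation at 37 C in 5% CO2. Detection reagent is then added and luminescence measured.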
(Quantitative high-throughput screening tests each substance at several concentrations.)
`CC(=O)Nc1ccc(S(=O)(=O)N2CCN(CCCOc3cc(C)ccc3C)CC2)cc1`: the Potency was 7.38 µM (active).

On to `Cc1ccc(S(=O)(=O)N2CCN=C2SCc2c(F)cccc2Cl)cc1`, for which the Potency result was “inactive”.

As for `COc1ccc(NS(=O)(=O)c2ccc(N3CCN(CCO)CC3)c([N+](=O)[O-])c2)cc1`, the Potency result is “inactive”.

On to `Cc1cccc(C)c1NC(=O)CSc1nnc(-c2ccccc2)n1Cc1ccc2c(c1)OCO2`, for which the Potency result was “inactive”.

In the case of `COc1ccc(C(=O)COC(=O)Cn2cnc3c2c(=O)n(C)c(=O)n3C)c(OC)c1`, the Potency entry is “inactive”.

Take `COc1cc(Br)c(-c2sc(Nc3ccccc3)n[n+]2-c2ccccc2)cc1OC`: the Potency entry is “inactive”.

As to `Cc1cc(NC(=O)COC(=O)c2ccc(F)c(S(=O)(=O)N3CCOCC3)c2)no1`, the Potency result was “inactive”.

Regarding `COCCN1C(=O)N(c2ccc(Cl)cc2)C(=O)C1CC(=O)Nc1cc(OC)cc(OC)c1` (stereo not drawn), the Potency entry was “inactive”.

On to `Cc1cccc(NC(=O)C2CCCN(C(=O)NCc3ccccc3)C2)c1C` (stereo not drawn), for which the Potency entry is “inactive”.

`CCC(c1nnnn1Cc1ccco1)N(Cc1cc2cc(OC)ccc2[nH]c1=O)C1CCCCC1` (stereo not drawn): the Potency was 11.7 µM (active).

Regarding `COc1ccc(CCNCC(O)Cn2ccc3ccccc32)cc1OC` (stereo not drawn), the Potency was 10.4 µM (active).

Consider `CCN(CC)CCCN=Cc1c(O)n(-c2ccc(C)cc2)c(=O)c2ccccc12`, for which the Potency entry was “inactive”.

In the case of `C=CCn1c(SCC(=O)NCC2CCCO2)nc2sc(C)c(C)c2c1=O` (stereo not drawn), the Potency result is “inactive”.

For the molecule `CN(Cc1ccccc1)C(=O)CCc1ccccc1`, the Potency result is “inactive”.

For the molecule `Cc1cccc(NC(=O)Cn2cc(C(=O)c3ccco3)c3ccccc32)c1`, the Potency result is “inactive”.

In the case of `COC(=O)c1ccc(OCC(O)CN(CCO)CC(O)Cn2ccc3ccccc32)cc1` (stereo not drawn), the Potency entry was “inactive”.

Regarding `O=C(Nc1cccc(OCC(=O)N2CCOCC2)c1)C1CCCCC1`, the Potency result was “inactive”.

For the molecule `COC(=O)c1ccc(NC(=O)c2cc(Cl)ccc2OC)cc1`, the activity change, negative = inhibition is -5.41% [at 5.75 µM].

In the case of `CSc1ncc(C(=O)Nc2ccc(C)cc2C)c(C)n1`, the Potency entry is “inactive”.

In the case of `O=C1CCC(C(=O)N2CCCCO2)CN1Cc1cccc(C(F)(F)F)c1` (stereo not drawn), the Potency result is “inactive”.

Take `Clc1ccc(C2=CSC3=Nc4cccc5cccc(c45)N23)cc1`: the Potency is 1.85 µM (active).

Take `Cc1cccc(NC(=O)CSc2nnc(-c3ccco3)o2)c1`: the Potency entry is “inactive”.

In the case of `Cc1sc(NC(=O)c2ccc3ncsc3c2)c(C(N)=O)c1C`, the Potency entry is “inactive”.

Take `O=C(Cc1ncc(C(F)(F)F)cc1Cl)Nc1cccc(Br)c1`: the Potency entry was “inactive”.

On to `CCN(CC)CCOC(=O)c1ccc(NC(=O)CNC(=O)c2ccccc2)cc1`, for which the Potency entry is “inactive”.

On to `COc1ccc(CSc2nnnn2-c2ccc(C(=O)O)cc2)cc1`, for which the Potency result was “inactive”.

Turning to `Cc1ccc(Nc2nnc(SCc3ccccc3)s2)cc1`, the Potency result was “inactive”.

Regarding `O=C1CCCN1C(=O)COc1ccc([N+](=O)[O-])cc1`, the Potency result is “inactive”.

Regarding `Cc1sc2ncnc(N3CCC(C(=O)Nc4nc5ccc(Cl)cc5s4)CC3)c2c1C`, the Potency entry is “inactive”.

As to `COc1cc(NS(=O)(=O)c2ccc(NC(=O)c3ccc([N+](=O)[O-])cc3)cc2)ncn1`, the Potency entry is “inactive”.

For `Fc1ccccc1Cn1cnc(NC(=S)NCCc2ccccc2)n1`, the Potency result was “inactive”.

For `COc1ccccc1-c1sc2ccccc2c1-c1ccc(C(C)=O)cc1`, the Potency result is “inactive”.

Take `CN1CCN(C(=O)CCc2ncc(C(F)(F)F)cc2Cl)CC1`: the Potency result was “inactive”.

On to `O=C(C1CCC1)N1CCN(c2ccccc2)CC1`, for which the Potency result is “inactive”.

On to `Cc1n[nH]c(=O)c2c(NC(=O)CSc3ccccc3F)oc(C)c12`, for which the Potency result was “inactive”.

Turning to `O=C(CCc1ccccc1)Nc1ccnn1C1CCN(Cc2ccc(OCCO)cc2)CC1`, the Potency result is “inactive”.

Turning to `CCC(=O)Nc1nnc(S(=O)(=O)N2CCCc3ccccc32)s1`, the Potency result is “inactive”.

Consider `O=C(N/N=C/c1cccnc1)c1cc2ccccc2cc1O`, for which the Potency is 2.94 µM (active).

As for `COc1ccc(C(C)=O)cc1COc1ccc(Cl)c(C)c1`, the Potency entry is “inactive”.

With `COc1ccccc1N1CCN(/N=C/c2ccc(O)cc2O)CC1`, the Potency result is “inactive”.

On to `CC(=O)Oc1ccc(N(C(C)=O)S(=O)(=O)c2ccc3ccccc3c2)cc1Br`, for which the Potency result is “inactive”.

On to `CCCCn1c(SCC(=O)N2CCC(C(=O)OCC)CC2)nc2cc(S(N)(=O)=O)ccc21`, for which the Potency was 13.1 µM (active).

On to `COc1cccc(NC(=O)N2C3CCCC2CC(NC(C)=O)C3)c1` (stereo not drawn), for which the Potency result was “inactive”.

With `COc1ccc(-n2c(O)c(C=NCC(c3ccco3)N3CCCC3)c3ccccc3c2=O)cc1OC` (stereo not drawn), the Potency is 9.28 µM (active).

As to `COCCCN1C(=O)c2ccc(C(=O)OCC(=O)NCc3ccccc3OC)cc2C1=O`, the Potency entry is “inactive”.

`N#Cc1ccc(C(c2ccc(C#N)cc2)n2cncn2)cc1`: the Potency entry was “inactive”.

`O=C(NCCS(=O)(=O)c1ccc(Br)cc1)c1ccccc1Cl`: the Potency entry is “inactive”.

Turning to `Cc1ccc(C)c(-c2nnc(NC(=O)CS(=O)(=O)c3ccccc3)o2)c1`, the Potency was 13.1 µM (active).

Regarding `COc1ccc2cc1Oc1ccc(cc1)C[C@H]1c3cc(c(OC)cc3CCN1C)Oc1c(O)c(OC)cc3c1[C@H](C2)N(C)CC3`, the Potency is 2.94 µM (active).

On to `Cc1ccccc1NC(=O)C1CCN(C(=O)NC2CCCCC2)CC1`, for which the Potency result is “inactive”.

On to `CCN(CC)C(=O)N(CC)Cc1ccccc1`, for which the Potency result was “inactive”.

Take `Cc1cc(NS(=O)(=O)c2ccc(NC(=O)C(C)Oc3cccc(C)c3C)cc2)nc(C)n1` (stereo not drawn): the Potency result is “inactive”.

On to `CCCCCCCCCc1ccc(OCCOCCOCCOCCOCCOCCOCCOCCOCCO)cc1`, for which the Potency was 8.49 µM (active).

In the case of `Cc1[nH]nc(-c2ccc(OCc3cnn(-c4ccccc4)c3)cc2O)c1Oc1ccc(Cl)cc1`, the Potency was 5.22 µM (active).

Consider `CCCc1nnc(NC(=O)CCC(=O)NC2CC2)s1`, for which the Potency entry is “inactive”.

Regarding `COc1cc(S(=O)(=O)N2CCN=C2c2ccccc2)ccc1Cl`, the Potency entry was “inactive”.

Consider `COc1ccc(/C=C/C(=O)NC(=S)N2CCCC(C(N)=O)C2)cc1` (stereo not drawn), for which the Potency result was “inactive”.

With `O=C(N/N=C/c1sc(N2CCCCC2)nc1-c1cccs1)c1cccnc1`, the Potency was 3.29 µM (active).

`CCOC(=O)C1(CCOC)CCN(Cc2ccc(C(=O)OC)cc2)CC1`: the Potency is 10.4 µM (active).

For the molecule `CC(CC(=O)O)C(=O)c1ccc(Cl)c([N+](=O)[O-])c1` (stereo not drawn), the Potency entry is “inactive”.

Consider `Cc1cccc(C(=O)Nc2ccc(C(=O)N/N=C/c3cccc(C)n3)cc2)c1`, for which the Potency result is “inactive”.

As for `Cc1ccc(C)c(S(=O)(=O)N2CCN(CC(=O)Nc3ccc([N+](=O)[O-])cc3)CC2)c1`, the Potency result is “inactive”.

Turning to `CN(C)CCN(C(=O)C1=COCCO1)c1nc2ccc(Cl)cc2s1`, the Potency result was “inactive”.

As to `COc1ccccc1Nc1nnc(SC(C)C(=O)NC2CC2)s1` (stereo not drawn), the Potency was 10.4 µM (active).

Regarding `Cn1ccc(=Nc2ccc(NC(=O)c3ccc(N=c4ccn(C)c5ccc([N+](=O)[O-])cc45)cc3)cc2)cc1`, the Potency is 0.233 µM (active).

Take `O=C(O)c1c(NC(=O)N2CCCC2)sc2c1CCCC2`: the activity change, negative = inhibition is 0.211% [at 0.00184 µM].

For the molecule `COc1ccc(C(=O)Nc2nncs2)c(OC)c1`, the Potency entry was “inactive”.

On to `CO[C@H]1[C@@H]2C=CO[C@@H](O[C@H]3O[C@@H](CO)[C@H](O)[C@@H](O)[C@@H]3O)[C@@H]2[C@@]2(CO)O[C@@H]12`, for which the Potency result is “inactive”.

On to `Cc1ccc(S(=O)(=O)NCCCn2ccnc2)cc1C(=O)NC(C)C`, for which the Potency entry was “inactive”.

Consider `Cc1sc2ncnc(N3CCC(C(=O)NNC(=O)c4ccc(F)cc4)CC3)c2c1C`, for which the Potency is 11.7 µM (active).

For `CC(=O)Nc1ccc(S(=O)(=O)N2CCN(S(=O)(=O)c3cccs3)CC2)cc1`, the Potency result is “inactive”.

For the molecule `O=C(Nc1cccc(-c2nnc(-c3ccccc3)o2)c1)C1CCCO1` (stereo not drawn), the Potency entry is “inactive”.

For the molecule `Cc1cccc(NS(=O)(=O)c2ccc(C(=O)NCC(C)(C)N3CCOCC3)cc2)c1C`, the Potency entry is “inactive”.

For the molecule `O=S(=O)(c1cccc(-c2cn3ccccc3n2)c1)N1CCCC1`, the Potency entry was “inactive”.

Turning to `O=C(CN1CCCCC1)NC(=O)Nc1ccccc1F`, the Potency entry is “inactive”.

For `Cc1ccc2[nH]c(=O)c(CC(=O)O)c(-c3ccccc3)c2c1`, the Potency entry was “inactive”.

For the molecule `COCCN(CCOC)c1nc(N)c2c(N)nc3c(c2c1C#N)CC(=O)N3Cc1ccc(Cl)cc1`, the Potency was 1.65 µM (active).

For the molecule `O=c1c2c(-c3ccccc3)ccnc2[nH]n1-c1ccccc1`, the Potency result is “inactive”.

Turning to `CCOC(=O)c1c(C)nc(-c2ccccc2)nc1NC(=O)C(C)C`, the Potency entry is “inactive”.

For the molecule `O=S(=O)(c1cccc(-c2nnc3n2CCCCC3)c1)N1CCOCC1`, the Potency result was “inactive”.

As to `COc1ccc(-c2nnc(NC(=O)CS(=O)(=O)c3ccc(Cl)cc3)o2)c(OC)c1`, the Potency result is “inactive”.

Turning to `O=C(/C=C/c1cccc([N+](=O)[O-])c1)N1CCN(Cc2ccccc2)CC1`, the Potency entry was “inactive”.

`CC(Sc1ncnc2c1cnn2-c1ccccc1)C(=O)Nc1ccc(N2CCOCC2)cc1` (stereo not drawn): the Potency entry is “inactive”.

For `Cc1cccc(C)c1Nc1c(-c2ccccc2O)nc2ncccn12`, the Potency is 2.94 µM (active).

Consider `c1ccc(-c2nnc(N3CCOCC3)c3ccccc23)cc1`, for which the Potency result is “inactive”.

In the case of `Cc1ccc(CN2CCCC(C(=O)c3ccc4c(c3)OCO4)C2)cc1C` (stereo not drawn), the Potency result was “inactive”.

In the case of `O=C(NCc1ccco1)/C(=C\c1cccc([N+](=O)[O-])c1)NC(=O)c1ccco1`, the Potency result was “inactive”.

On to `O=C(NC1CCCCC1)n1c(=O)oc2cc(S(=O)(=O)N3CCCCC3)ccc21`, for which the Potency result was “inactive”.

Consider `Cc1ccccc1NC(=O)Cn1cc(C(=O)C2CC2)c2ccccc21`, for which the Potency entry was “inactive”.

Take `COc1ccc(C(=O)Cc2cnn(-c3ccccc3)c2)c(O)c1`: the Potency result is “inactive”.

In the case of `Cc1cccc(NC(=O)NC2(C)CCS(=O)(=O)C2)c1` (stereo not drawn), the Potency result is “inactive”.

Regarding `O=C(CNc1ccccc1N1CCCC1=O)Nc1cc(Cl)ccc1-n1cncn1`, the Potency result is “inactive”.

Take `O=c1c([N+](=O)[O-])cccn1Cc1ccc(F)cc1Cl`: the Potency was 0.37 µM (active).

For `O=C(NNC(=O)C1CCCC1)c1ccc(F)cc1`, the Potency entry was “inactive”.

Consider `COc1ccc(C(CCN(Cc2ccc(OC)c(OC)c2)C(=O)CCl)c2ccccc2)cc1` (stereo not drawn), for which the Potency is 2.94 µM (active).

In the case of `CSCCC(NC(=O)c1ccco1)C(=O)Nc1cc(C)ccn1` (stereo not drawn), the Potency entry is “inactive”.

`CCSc1nsc(NC(=O)Nc2ccccc2OC)n1`: the Potency entry is “inactive”.

Turning to `NC(N)=N/N=C/c1ccc(Cl)c([N+](=O)[O-])c1`, the Potency is 1.47 µM (active).

Regarding `COc1ccc(C(O)(C2CCCCC2)C(CN2CCCC2)c2ccccc2)cc1` (stereo not drawn), the Potency is 11.7 µM (active).

For `Cc1ccccc1NC(=O)N1CCCC1C(=O)NCc1ccccc1` (stereo not drawn), the Potency result was “inactive”.

Take `COc1cc2cc(C(=O)N/N=C/c3cccc(OC)c3OC)[nH]c2cc1OC`: the Potency entry is “inactive”.

As to `O=C(CN1C(=O)CC(c2ccccc2)=Nc2ccccc21)NC1CCCCC1`, the Potency is 9.28 µM (active).

For `CC(C(=O)N1CCN(c2ccccc2F)CC1)c1ccc([N+](=O)[O-])cc1` (stereo not drawn), the Potency result was “inactive”.

These data come from PubChem BioAssay AID504832 (National Center for Advancing Translational Sciences (NCATS), 2011).
